These results are taken from PubChem BioAssay.

Each structure is given as a SMILES string. Where “and” joins values, the source holds several entries; their conditions need not be identical. Equal entries are not always repeated. Calls of active or inactive are those of the source. Unless noted, how the calls were made is not given here.

Assay [1] is described as follows: compounds binding Alexa647 anti-His antibody – biochemical, small-molecule microarray, 635 nm fluorescence, artefact control for SMM control protein annotation, primary screen (AID 1128).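 Further: score merges feature fluorescence with signal-to-noise for each printed compound spot.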 The note with it: higher = more signal.
The test system of assay [2] is Human papillomavirus type 1a E7 protein (residues 1-88). The experiment in a line: HPV1a E7 small-molecule binders, primary screen, biochemical, small-molecule microarray, residues 1-88, 635 nm (AID 1129). As to conditions: small-molecule microarray binding, fluorescence 635 nm; higher = more signal.
Assay [3] addresses Focal adhesion kinase 1 (Homo sapiens) (UniProt Q05397). The experiment in a line: PTK2 protein binding on printed compound slides – biochemical, small-molecule microarray, 635/667 nm fluorescence, BSA, DTT, primary screen (AID 1130).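 Further: composite of spot emission at 667 nm and signal to noise over triplicate slides.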 The note with it: 635 nm fluorescence, higher = more signal.
Assay [4] relates to Fibrinogen (Alexa647-labelled). The assay is described as follows: Alexa647-fibrinogen binding to printed small molecules – biochemical, small-molecule microarray, 635/667 nm fluorescence, artefact control for SMM control-protein annotation, profiling panel (AID 1131).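 Further: z-score merges 667 nm fluorescence with per-spot signal-to-noise over triplicate slides.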 As to conditions: fibrinogen-A647 binding fluorescence, higher = more signal.
In assay [5] the target is Follistatin (Homo sapiens) (UniProt P19883). The experiment in a line: FST protein binding to printed compounds – biochemical, small-molecule microarray, 635/667 nm fluorescence, primary screen (AID 1132). As to conditions: 635 nm fluorescence, higher = more signal.
Follistatin (Homo sapiens), sequence (P19883 whole entry, looked up): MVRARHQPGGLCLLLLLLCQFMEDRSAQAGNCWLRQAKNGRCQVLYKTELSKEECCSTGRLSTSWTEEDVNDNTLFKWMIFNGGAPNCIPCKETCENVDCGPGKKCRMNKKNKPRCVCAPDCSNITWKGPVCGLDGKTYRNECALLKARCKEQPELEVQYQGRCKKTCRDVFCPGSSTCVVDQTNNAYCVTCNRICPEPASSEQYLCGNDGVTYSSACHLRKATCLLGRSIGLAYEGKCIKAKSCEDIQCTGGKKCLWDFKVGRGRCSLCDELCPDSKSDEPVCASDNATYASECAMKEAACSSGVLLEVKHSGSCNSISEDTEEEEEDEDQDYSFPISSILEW
The target in assay [6] is Fibroblast growth factor 2 (Homo sapiens) (UniProt P09038). The experiment in a line: basic fibroblast growth factor binding to printed compounds – biochemical, small-molecule microarray, 635/667 nm fluorescence, primary screen (AID 1133). As to conditions: FGF2, fluorescence 635/667, higher = more signal.
Fibroblast growth factor 2 (Homo sapiens), sequence (P09038 whole entry, looked up): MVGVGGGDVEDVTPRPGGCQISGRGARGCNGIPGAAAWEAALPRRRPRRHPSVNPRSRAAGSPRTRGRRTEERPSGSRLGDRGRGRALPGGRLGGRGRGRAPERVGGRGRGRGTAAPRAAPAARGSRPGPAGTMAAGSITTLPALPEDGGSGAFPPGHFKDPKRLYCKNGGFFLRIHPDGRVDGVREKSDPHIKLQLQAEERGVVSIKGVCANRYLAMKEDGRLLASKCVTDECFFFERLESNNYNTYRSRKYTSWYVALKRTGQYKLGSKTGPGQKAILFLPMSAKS
The nature of assay [7]: JC-1 mitochondrial potential readout, lung cancer cells – cell-based, A549, JC-1 fluorescence, basal, 24 h, 100 nL, profiling panel (AID 1138).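 Further: A549 lung adenocarcinoma cells under basal conditions with no added stimulus; test concentration not given here.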 As to conditions: higher = more signal.
In the next assay the test system is Lefty1. The experiment in a line: Lefty1 protein binding to printed compounds – biochemical, small-molecule microarray, 635/667 nm fluorescence, primary screen (AID 1139). As to conditions: fluorescence 635/667, higher = more signal.
Assay [8] deals with wheat germ agglutinin (Triticum aestivum), Alexa647-labelled. The experiment in a line: Alexa647-WGA lectin binding to printed small molecules – biochemical, small-molecule microarray, 635/667 nm fluorescence, artefact control for SMM control-protein annotation, profiling panel (AID 1140).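 Further: score merges 667 nm feature emission with signal to noise over triplicate slides.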 The note with it: WGA-A647 binding, 635 nm fluorescence, higher = more signal.
Assay [9] concerns the target Luciferin 4-monooxygenase (Photinus pyralis) (UniProt P08659). The assay is described as follows: inhibition of purified Photinus pyralis luciferase – biochemical, luminescence, purified enzyme, 2006 set, primary screen (AID 1141).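 Further: cell-free assay with purified firefly luciferase at 100 ng per well in PBS; test concentration not given here.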 As to conditions: purified firefly luciferase, SteadyGlo luminescence, 30 min; higher = more signal, called active from +8 up or from −8 down.

The test system of assay [10] is Wnt5a (protein binding on small-molecule microarray). The assay is described as follows: small molecules binding Wnt5a protein – biophysical, small-molecule microarray, 635/667 nm fluorescence, primary screen (AID 1142).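 Further: fluorescence read at 667 nm with signal to noise per printed feature.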 The note with it: 635 nm fluorescence, higher = more signal.
Assay [11] in a line: ATP-based viability of Huh7 replicon cells – cell-based, CellTiter-Glo luminescence, basal, 48 h, cytotoxicity control for HCV replication inhibitor project, primary screen (AID 1143).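 Further: Huh7 hepatoma cells carrying a hepatitis C replication reporter with no stimulus; test concentration not given here.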 As to conditions: higher = more signal, called active from +8 up or from −8 down.
Assay [12] can be described thus: Pseudomonas biofilm growth suppression – PAO1 strain, BacTiter-Glo luminescence, LB-PBS, primary screen (AID 1144). The note with it: P. aeruginosa PAO1 biofilm, 12 h, higher = more signal.
Assay [13] can be described thus: basal CRE-LacZ reporter activity in PC12 – cell-based, unstimulated, primary screen (AID 1145). As to conditions: no forskolin, luminescence, 4.5 h, higher = more signal, called active from +8 up or from −8 down.
Assay [14] is described as follows: forskolin-driven CRE-LacZ activity in PC12 – cell-based, CRE-LacZ reporter, forskolin-stimulated, primary screen (AID 1146).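 Further: PC12 cells with 6xCRE LacZ reporter stimulated by forskolin 10 µM; beta-galactosidase reporter signal reflecting CREB driven transcription.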 As to conditions: luminescence, 4.5 h, higher = more signal, called active from +8 up or from −8 down.
Assay [15] concerns the target Streptavidin (Streptomyces avidinii) (UniProt P22629). The experiment in a line: compounds binding control protein streptavidin – biophysical, small-molecule microarray, 635/667 nm fluorescence, artefact control for SMM compound annotation, primary screen (AID 1147).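 Further: signal reflects streptavidin binding to arrayed compounds as a control protein.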 As to conditions: higher = more signal.
The nature of assay [16]: probe aInhba binding on compound microarray – biochemical, small-molecule microarray, 635/667 nm fluorescence, primary screen (AID 1148).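 Further: score merges 667nm spot fluorescence with signal-to-noise for antibody binding to printed compounds.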 The note with it: higher = more signal.
For assay [17], the target named is Torsin-1A (Homo sapiens) (UniProt O14656). The experiment in a line: TOR1A wild-type binding on microarray – cell lysate, small-molecule microarray, lysate, 635/667 nm, primary screen (AID 1149). As to conditions: COS7 hTOR1A-WT lysate, 635 nm fluorescence, higher = more signal.
Torsin-1A (Homo sapiens), sequence (O14656 whole entry, looked up): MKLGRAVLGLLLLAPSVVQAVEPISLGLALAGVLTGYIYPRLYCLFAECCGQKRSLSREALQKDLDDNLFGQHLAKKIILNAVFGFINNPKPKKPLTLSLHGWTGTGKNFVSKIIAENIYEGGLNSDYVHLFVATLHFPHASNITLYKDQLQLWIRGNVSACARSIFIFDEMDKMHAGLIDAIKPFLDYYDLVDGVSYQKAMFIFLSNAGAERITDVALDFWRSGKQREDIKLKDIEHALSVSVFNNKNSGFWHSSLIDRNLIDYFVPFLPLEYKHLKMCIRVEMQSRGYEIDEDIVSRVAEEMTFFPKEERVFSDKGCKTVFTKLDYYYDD
For assay [18] the target is unchanged. The experiment in a line: torsin A mutant lysate binding on microarrays – cell lysate, small-molecule microarray, COS7 lysate, 635/667 nm fluorescence, primary screen (AID 1150).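 Further: score pools 667 nm emission and signal to noise measuring lysate protein binding.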 The note with it: COS7 hTOR1A mutant lysate, 635 nm fluorescence, higher = more signal.
Assay [19] concerns Sonic hedgehog protein (Shh). The experiment in a line: Sonic hedgehog microarray binding compounds – biochemical, small-molecule microarray, 635/667 nm fluorescence, primary screen (AID 1151).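 Further: Shh protein binding to compounds spotted on small-molecule microarray slides; score combines spot fluorescence intensity with signal-to-noise across triplicate slides.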 The note with it: 635 nm fluorescence, higher = more signal.

Luciferin 4-monooxygenase (Photinus pyralis), sequence (P08659 whole entry, looked up): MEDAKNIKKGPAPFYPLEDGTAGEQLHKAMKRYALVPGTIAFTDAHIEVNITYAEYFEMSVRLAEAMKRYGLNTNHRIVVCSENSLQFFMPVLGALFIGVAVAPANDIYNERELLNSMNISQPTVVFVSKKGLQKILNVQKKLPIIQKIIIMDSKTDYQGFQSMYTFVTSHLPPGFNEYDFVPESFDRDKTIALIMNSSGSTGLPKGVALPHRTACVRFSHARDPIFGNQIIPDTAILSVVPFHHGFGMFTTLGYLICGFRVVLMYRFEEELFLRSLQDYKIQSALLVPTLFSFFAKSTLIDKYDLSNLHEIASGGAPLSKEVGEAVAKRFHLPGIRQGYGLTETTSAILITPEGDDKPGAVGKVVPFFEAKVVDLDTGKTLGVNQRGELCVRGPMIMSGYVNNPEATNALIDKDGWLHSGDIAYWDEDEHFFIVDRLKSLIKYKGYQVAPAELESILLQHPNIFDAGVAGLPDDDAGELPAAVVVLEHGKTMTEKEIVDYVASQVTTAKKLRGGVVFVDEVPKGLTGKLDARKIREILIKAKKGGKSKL
Focal adhesion kinase 1 (Homo sapiens), sequence (Q05397 whole entry, looked up): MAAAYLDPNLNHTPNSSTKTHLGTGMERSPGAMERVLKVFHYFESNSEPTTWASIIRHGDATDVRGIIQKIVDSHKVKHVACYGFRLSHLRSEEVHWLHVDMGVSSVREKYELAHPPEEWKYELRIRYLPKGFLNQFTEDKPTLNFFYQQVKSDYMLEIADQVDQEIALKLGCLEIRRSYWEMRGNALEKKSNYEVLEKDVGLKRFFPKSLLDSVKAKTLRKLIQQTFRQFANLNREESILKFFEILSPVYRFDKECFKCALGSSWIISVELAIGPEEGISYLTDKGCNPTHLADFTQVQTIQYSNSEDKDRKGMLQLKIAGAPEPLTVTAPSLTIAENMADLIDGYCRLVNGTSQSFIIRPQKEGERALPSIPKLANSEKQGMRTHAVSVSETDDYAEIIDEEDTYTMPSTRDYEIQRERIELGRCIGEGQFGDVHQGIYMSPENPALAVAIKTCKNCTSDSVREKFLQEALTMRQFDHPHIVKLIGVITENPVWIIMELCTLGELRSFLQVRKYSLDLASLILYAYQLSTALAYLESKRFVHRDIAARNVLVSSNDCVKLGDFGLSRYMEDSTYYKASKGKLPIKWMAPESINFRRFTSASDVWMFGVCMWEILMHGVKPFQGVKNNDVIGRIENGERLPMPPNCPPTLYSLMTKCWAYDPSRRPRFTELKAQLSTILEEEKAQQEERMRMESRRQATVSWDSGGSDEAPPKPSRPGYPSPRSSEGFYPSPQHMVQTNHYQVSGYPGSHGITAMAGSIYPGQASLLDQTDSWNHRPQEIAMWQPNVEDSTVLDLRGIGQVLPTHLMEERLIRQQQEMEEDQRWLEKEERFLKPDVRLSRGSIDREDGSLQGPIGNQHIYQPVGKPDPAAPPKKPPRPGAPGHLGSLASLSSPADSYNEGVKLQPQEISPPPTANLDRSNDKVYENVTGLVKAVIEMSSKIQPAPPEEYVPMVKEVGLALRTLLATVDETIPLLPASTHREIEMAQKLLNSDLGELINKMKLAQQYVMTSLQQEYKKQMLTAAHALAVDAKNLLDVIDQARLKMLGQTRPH
Streptavidin (Streptomyces avidinii), sequence (P22629 whole entry, looked up): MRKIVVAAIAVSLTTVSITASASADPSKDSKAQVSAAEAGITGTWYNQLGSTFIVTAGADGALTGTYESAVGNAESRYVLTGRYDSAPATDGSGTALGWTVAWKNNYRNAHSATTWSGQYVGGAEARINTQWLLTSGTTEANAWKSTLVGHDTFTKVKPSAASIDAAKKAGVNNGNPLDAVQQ

For `CCCC[C@@H]1CN2[C@@H](CC[C@@H](C)[C@@H]2c2ccc(Br)cc2)C(=O)O1`, the composite z-score in assay [1] was 2.07 and 0.917; in assay [2], 1.16 and 0.572; in assay [3], 0.367 and -0.0877; in assay [4] it was 0.822 and 0.727; in [5], 0.493 and 0.606; in [6], 0.295 and 0.952. In addition, the composite z-score in the assay on Lefty1 was 0.647 and 0.882; in assay [8] it was 0.303 and 0.182; in assay [10], -0.0248 and 0.0673; in assay [15], 0.119 and 0.117; in assay [16], -0.101 and 0.0074; with Torsin-1A (Homo sapiens) [17], 0.434 and -0.0758. The composite z-score with Torsin-1A (Homo sapiens) [18] is 0.458 and 0.139; in assay [19], 0.611 and 0.993. Besides, the z-score in [7] was -0.555 and 1.63; in [9] it was 0.355 (inactive) and -0.572 (inactive); in [11], -0.216 (inactive) and -0.116 (inactive); in [12] it was 0.283 (inactive) and 1.16 (inactive); in assay [13], -0.704 (inactive) and 1.1 (inactive); in assay [14], 0.693 (inactive) and 0.189 (inactive).
Turning to `O=C1NC(=O)C2C1C=CC(C(O)c1ccc([N+](=O)[O-])cc1)N2Nc1ccc(Cl)cc1Cl` (stereo not given), the composite z-score in assay [1] was 0.396 and 0.455; in assay [2], 1.14 and 1.18; in [3], 0.649 and 0.342; in assay [4], 0.969 and 0.703; in assay [5], 0.816 and 0.774; in assay [6], 0.202 and -0.279. Besides, the composite z-score in the assay with Lefty1 was -0.427 and -0.899; in assay [8], 0.751 and 1.39; in assay [10], 0.283 and 0.0563; in assay [15], 0.404 and 0.519; in assay [16], 0.0301 and 0.175; with Torsin-1A (Homo sapiens) [17] it was 0.339 and 1.2. Further, the composite z-score with Torsin-1A (Homo sapiens) [18] is 0.703 and 1.22; in assay [19] it was -0.274 and -0.13. The z-score in assay [7] was 0.824 and -0.201; in assay [9] it was -1.81 (inactive) and -2.34 (inactive); in [11], -0.311 (inactive) and -0.861 (inactive); in assay [12] it was -1.48 (inactive) and -2.27 (inactive); in assay [13], 0.812 (inactive) and 0.443 (inactive); in assay [14] it was 0.479 (inactive) and -0.492 (inactive).
On to `Cc1ccc(S(=O)(=O)N[C@H]2COC(=O)[C@@H](C)COC(=O)[C@H](C)NC(=O)CC=C[C@H]2C)cc1`, for which the composite z-score is -0.293 in assay [1]; -0.336 in assay [2]; -0.295 in assay [3]; -0.343 in [4]; 0.162 in assay [5]; 1.09 in [6]. In addition, the composite z-score in the assay with Lefty1 was 0.72; in assay [8], -0.634; in assay [10] it was 0.105; in assay [15], -0.192; in assay [16], -0.128; in the assay with Torsin-1A (Homo sapiens) [17], -0.233. Moreover, the composite z-score in the assay with Torsin-1A (Homo sapiens) [18] is -0.11; in assay [19], 0.837. Besides, the z-score is 0.637 in [7]; -0.402 (inactive) in [9]; 0.365 (inactive) in assay [11]; -0.16 (inactive) in assay [12]; -0.204 (inactive) in [13]; -0.253 (inactive) in assay [14].
Regarding `C=C[C@@H](OC)[C@H](O)c1ccc(OC)c(O)c1`, the composite z-score is 0.0608 and -0.368 in assay [1]; -0.285 and -1.14 in assay [2]; -0.294 and -1.03 in assay [3]; -0.267 and -0.492 in [4]; 1.03 and 0.477 in assay [5]; 0.731 and 0.0203 in assay [6]. For the same molecule, the composite z-score was 0.85 and -0.493 in the assay with Lefty1; -0.368 and 0.0786 in [8]; 0.192 and -0.0615 in assay [10]; -0.964 and -1.77 in assay [15]; -0.281 and -0.306 in assay [16]; 0.059 and -0.285 with Torsin-1A (Homo sapiens) [17]. The composite z-score in the assay with Torsin-1A (Homo sapiens) [18] is -0.242 and -0.089; in assay [19], 0.439 and -0.117. Moreover, the z-score in assay [7] was -0.366 and 0.877; in assay [9], 0.318 (inactive) and -0.905 (inactive); in assay [11], -0.825 (inactive) and 1.07 (inactive); in assay [12] it was 0.729 (inactive); in assay [13], 0.441 (inactive) and -0.142 (inactive); in assay [14], 0.0793 (inactive) and -1.37 (inactive).
